Results taken from PubChem BioAssay AID529 (NMMLSC, 2006).
Among all 24,000 compounds or so, about 50 (0.2%) were called active. About 9% were inconclusive and are not listed. The entries come from a sample that favours actives as a whole. Unmarked numbers belong to inactive results.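 The calls were made as follows: active = inhibition above 50%; inconclusive = compound itself fluorescent, judged against control cell fluorescence; inactive = the rest.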

The molecules below were run against Integrin alpha-4 (Homo sapiens) (UniProt P13612) (assay: blockers of LDV-FITC ligand binding on VLA-4 – Jurkat cells, Mn2+ activated, primary screen (AID 529;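 also: 0% = Mn2+ stimulated cells lacking compound and 100% = ligand binding without Mn2+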)). Details: LDV-FITC binding with Mn2+, flow cytometry, active compounds read high, 100% = Mn2+-driven binding gain fully reversed, screened at 10 µM (by protocol).
Chain of Integrin alpha-4 (Homo sapiens) (P13612 whole entry, looked up): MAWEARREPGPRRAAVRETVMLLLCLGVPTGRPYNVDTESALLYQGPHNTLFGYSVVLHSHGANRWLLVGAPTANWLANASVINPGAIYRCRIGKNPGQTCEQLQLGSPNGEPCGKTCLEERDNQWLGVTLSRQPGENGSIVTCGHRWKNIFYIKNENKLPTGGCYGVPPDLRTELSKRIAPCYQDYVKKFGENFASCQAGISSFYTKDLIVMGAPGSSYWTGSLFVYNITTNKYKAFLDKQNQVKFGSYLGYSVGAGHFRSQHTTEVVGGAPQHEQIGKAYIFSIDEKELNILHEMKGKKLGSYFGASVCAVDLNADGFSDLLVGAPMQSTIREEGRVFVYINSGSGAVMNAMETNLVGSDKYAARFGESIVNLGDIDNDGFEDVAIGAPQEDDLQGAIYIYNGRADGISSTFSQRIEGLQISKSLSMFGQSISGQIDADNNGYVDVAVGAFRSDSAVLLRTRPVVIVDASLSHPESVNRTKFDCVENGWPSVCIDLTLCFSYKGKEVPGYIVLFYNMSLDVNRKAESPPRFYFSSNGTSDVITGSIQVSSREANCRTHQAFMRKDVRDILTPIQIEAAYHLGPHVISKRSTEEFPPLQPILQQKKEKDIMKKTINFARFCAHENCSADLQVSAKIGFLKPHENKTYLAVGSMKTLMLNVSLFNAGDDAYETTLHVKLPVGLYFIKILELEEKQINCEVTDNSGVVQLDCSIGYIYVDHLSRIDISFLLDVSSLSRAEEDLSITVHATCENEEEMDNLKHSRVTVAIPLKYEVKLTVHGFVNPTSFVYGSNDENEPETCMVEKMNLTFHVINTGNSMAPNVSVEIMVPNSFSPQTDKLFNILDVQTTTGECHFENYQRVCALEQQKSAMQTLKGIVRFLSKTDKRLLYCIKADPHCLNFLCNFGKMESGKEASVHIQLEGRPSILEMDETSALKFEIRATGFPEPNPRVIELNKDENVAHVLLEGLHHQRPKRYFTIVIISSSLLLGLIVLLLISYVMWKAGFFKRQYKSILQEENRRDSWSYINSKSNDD

SMILES	inhibition [%]
COc1cc2c(cc1OC)C(c1ccc(C)o1)CC(=O)N2 (stereo not drawn)	3
CCOc1cc(S(=O)(=O)NCc2ccc3c(c2)OCO3)ccc1F	-18.5
c1ccc(CCn2nnnc2CN2CCN(C3CCCC3)CC2)cc1	-4.5
CCOc1ccc(CNC(=O)C2CC(=O)N(C3CCCC3)C2)cc1OC (stereo not drawn)	28
CC1CCCCC1NC(=O)CCS(=O)(=O)c1cccc2nonc12 (stereo not drawn)	12
CCC(C)Sc1nnc(-c2c[nH]c3ccccc23)n1CCOC (stereo not drawn)	10
O=C(Cn1nc(Cc2cccnc2)c2ccccc2c1=O)NCC1CCCO1 (stereo not drawn)	-1
O=c1c2[nH]c3ccc(Cl)cc3c2ncn1Cc1ccccn1	-1
CCCCOc1ccc(C(=O)NCc2ccco2)cc1	-20.5
CC(C)(C)c1ccc(C(=O)NCCC(=O)NCc2ccco2)cc1	-4
O=C(CN1C(=O)CSc2ncccc21)N1CCOCC1	-1
CCCC(NC(=O)c1ccccc1)c1nc2ccccc2n1Cc1ccc(C(=O)OC)o1 (stereo not drawn)	1
COc1ccccc1C(=O)N1CCNC(=O)C1CC(=O)Nc1ccc(Cl)cc1 (stereo not drawn)	-4.5
Cc1cc(C)cc(N(CC(=O)NCC2CCCO2)S(=O)(=O)c2c(C)noc2C)c1 (stereo not drawn)	-10
CCOC(=O)c1sc(=S)n(-c2cccc(OC)c2)c1N	-4
CCOC(=O)N1CCC(NC(=O)Cn2cc3c(n2)CCCCC3)CC1	-1
Cc1nn(C)c(C)c1S(=O)(=O)N1CCc2ccccc21	2
CN(C(=O)C1CCOC1)c1nnc(-c2cccnc2)s1 (stereo not drawn)	-8
CCOC(=O)CN1CC23C=CC(O2)C(C(=O)Nc2ccc(F)cc2)C3C1=O (stereo not drawn)	-44.5
O=C1c2ccncc2C(=O)N1C1CCCCC1	3
O=C(Nc1ccn(Cc2ccc(F)cc2)n1)c1ccncc1	4

SMILES	inhibition [%]
O=C(O)c1cccc2c1C(=O)N(C1CCCCC1)C2	-16
CCCCN=C(N)/C(C(=O)OCC)=C(\O)c1ccc(OC)cc1	9
O=C(CN1C(=O)CCS(=O)(=O)c2ccccc21)NCc1ccc(F)cc1	-3
NC(=O)C1(N2CCCCC2)CCN(C(=O)c2ccc(C#Cc3ccccc3)o2)CC1	3
Cn1c(=O)cc(SCC(=O)N2CCCC2)c2cc(Cl)ccc21	2
COCCCNC(=O)c1ccc2c(c1)ncn2-c1ccccc1OC	-35
O=C(NCCCN1CCN(Cc2ccccc2)CC1)C1CCN(S(=O)(=O)N2CCCC2)CC1	-27
CCCC(=O)N1c2ccccc2NC2=C(C(=O)CCC2)C1c1ccc(F)cc1 (stereo not drawn)	-5.3
COc1ccccc1CNC(=O)CCCn1c(=O)c2ccccc2n(CC(=O)NC2CCCC2)c1=O	-2
Cc1nc2ncnn2c(C)c1CCC(=O)N1CCN(C(=O)c2ccco2)CC1	10
Cc1onc(-c2ccccc2Cl)c1C(=O)NCCn1ccc2ccccc21	-7
CCOc1ccc(C2C(C(=O)O)c3ccccc3C(=O)N2CCN2CCOCC2)cc1 (stereo not drawn)	-12.1
O=C(CC(NS(=O)(=O)c1ccc(Cl)cc1)c1ccco1)NC1CCCC1 (stereo not drawn)	1
CCCCC(CC)C(=O)Nc1ccc(Cl)cn1 (stereo not drawn)	-17.5
N#Cc1ccc(COC(=O)Cn2nnc(-c3ccccc3)n2)cc1	-9.5
CCCCOC(=O)NCN1C(=O)C2C3C=CC(C3)C2C1=O (stereo not drawn)	-15
CCOC(=O)c1[nH]c2c(c1C)C(=O)CC(c1ccc(N(C)C)cc1)C2 (stereo not drawn)	-3
O=C(c1ccc2c(c1)N(Cc1ccc(F)cc1)C(=O)CS2)N1CCOCC1	-5
CC(NC(=O)CN1CCN(Cc2ccc(Cl)cc2)C1=O)c1ccc2c(c1)OCCO2 (stereo not drawn)	4
Cc1cc(N2C(=O)c3ccc(C(=O)NCc4ccccc4)cc3C2=O)no1	3
Cn1c(=O)cc(OCCCC(=O)N2CCN(Cc3ccc4c(c3)OCO4)CC2)c2ccccc21	7

SMILES	inhibition [%]
C=C1c2cc(CC)ccc2NC(=O)N1c1ccc(C)cc1	-2
CCOc1cc2[nH]c(=S)n(CCCN3CCCC3=O)c(=O)c2cc1OCC	-5
N#CCCn1cnc2ccccc21	-16.5
COc1ccc(C2C(C(=O)Nc3ccccc3OC)=C(C)Nc3nnnn32)c(OC)c1 (stereo not drawn)	3
CN(C)CCCNC(=O)c1ccc2[nH]c3ccccc3c2c1	-6
Cc1ccc(NC(=O)CSc2nnc(-c3cnccn3)n2Cc2ccco2)cc1C	-19.5
CCCS(=O)(=O)C(=C1Nc2ccccc2N1)S(=O)(=O)CCC	0
O=C1OC(NC(=O)c2ccccc2)C(N2CCOCC2)=C1Cl (stereo not drawn)	6
CCOC(=O)C1CCN(C(=O)C2CCN(S(=O)(=O)c3c(C)noc3C)CC2)CC1	10
CCOC(=O)C1(C(F)(F)F)N=C(N(C)C)OC(N(C)C)=N1	20
Cc1ccc(C2CC(=O)NC(SCC(=O)OCc3ccccc3)=C2C#N)o1 (stereo not drawn)	-24
Cc1ccc(-n2nc3c(c2NC(=O)c2ccc4c(c2)OCO4)CSC3)c(C)c1	13
CCOC(=O)C1(c2ccccc2)NC(c2ccc(N(C)C)cc2)C2C(=O)N(C)C(=O)C21 (stereo not drawn)	-13
COc1cccc(NC(=O)Nc2nnc(N3CCCCC3C)s2)c1 (stereo not drawn)	-4
O=C(CCn1c(=O)oc2ccccc21)Nc1ccon1	-16
O=C(NCc1cccs1)c1ccc2c(c1)ncn2C1CCCC1	-10
COc1ccccc1Cn1c(=S)[nH]c2cc(C(=O)N3CCN(C)CC3)ccc2c1=O	15
CN1C(=O)c2ccccc2C(C(=O)NCCCN2CCCC2)C1c1c[nH]c2ccccc12 (stereo not drawn)	17
O=C(Cn1c(=O)n(Cc2ccco2)c(=O)c2ccccc21)NCC1CCCO1 (stereo not drawn)	-8.5
COc1cccc(OCC(=O)Nc2ccccc2C(N)=O)c1	-12
COc1cccc(C(CC(=O)NCCN2CCOCC2)NS(=O)(=O)c2ccc(C)cc2)c1OC (stereo not drawn)	-2
